The results in this text go back to PubChem BioAssay (Tox21).

“And” between values parts separate entries of the source, which are not always exact repeats. Identical values can stand only once. Results filed as inconclusive are left out. A number with no mark means an inactive call. The source made the active and inactive calls. Calls come from the whole dose curve; as a rule, active = well fitted cell-killing curve with a large enough effect in the repeat runs; inconclusive = weak or mixed curves; inactive = no such curve, though single readings can be large or run the other way.
% is set by controls: 0 for no effect and ±100 for the full control effect; potency is the fitted concentration of half-maximal effect.

The assay is described as follows: qHTS assay to identify small molecule antagonists of the androgen receptor (AR) signaling pathway - cell viability counter screen (AID 743033; note: nearly all actives have a fitted effect of over 45% in size). The note with it: AR-bla HEK293 viability, CellTiter-Glo luminescence, 16 h; series mostly up to 58.5 µM; activity change, negative = cytotoxicity: at the top concentration. The source says: National Center for Advancing Translational Sciences [NCATS]
NIH Chemical Genomics Center [NCGC]
U.S. Environmental Protection Agency [EPA]
National Institutes of Environmental Health Sciences [NIEHS]
National Toxicology Program [NTP]
U.S. Food and Drug Administration [FDA]
Androgen receptor (AR), a nuclear hormone receptor, plays a critical role in AR-dependent prostate cancer and other androgen related diseases. Endocrine disrupting chemicals (EDCs) and their interactions with steroid hormone receptors like AR may cause disruption of normal endocrine function as well as interfere with metabolic homeostasis, reproduction, developmental and behavioral functions. To identify the compounds that inhibit AR signaling, GeneBLAzer AR-UAS-bla-GripTite cell line (Invitrogen, Carlsbad, CA, USA) containing a beta-lactamase reporter gene under control of an Upstream Activator Sequence (UAS) stably integrated into HEK293 cells was used to screen the Tox21 10K compound library. The cytotoxicity of the Tox21 compound library against the AR-bla cell line was tested in parallel by measuring the cell viability using CellTiter-Glo assay in the same wells.
Tox21 Assay Protocol Summary:
AR-bla cells were dispensed at 2,000 cells/5 uL of assay medium per well into black wall/clear-bottom 1536-well plates using a Multidrop Combi (ThermoFisher Scientific, Waltham, MA) dispenser. After the assay plates were incubated at a 37C and 5% CO2 for 4 hr, 23 nL of compounds dissolved in DMSO, positive controls or DMSO only was transferred to the assay plate by a Pintool station (Kalypsys, San Diego, CA), followed by addition of 1 uL of agonist (R1881) in culture medium using a Bioraptr Flying Reagent Dispenser (FRD) workstation (Beckman Coulter, Indianapolis, IN, USA). The plates were incubated at a 37C and 5% CO2 for 16 h. After 1 uL of LiveBLAzerTM B/G FRET substrate was added using a Bioraptr FRD, the plates were incubated at room temperature for 2 h and fluorescence intensity was measured by an Envision plate reader (PerkinElmer, Shelton, CT). For cell viability readout that measures cytotoxicity, 4 ul/well of CellTiter-Glo reagent was added into the assay plates using a Bioraptr FRD. After 30 min incubation at room temperature, the luminescence intensity in the plates was measured using a ViewLux (PerkinElmer) plate reader.
`C=CCc1ccc(OC(=O)Cc2ccccc2)c(OC)c1`: the “activity change, negative = cytotoxicity” value is 0.622%.

Take `SCc1ccccc1`: the “activity change, negative = cytotoxicity” value is 2.3% [at 78.9 µM].

Turning to `N#CC1(N=NC2(C#N)CCCCC2)CCCCC1`, the “activity change, negative = cytotoxicity” value was 0.257%.

`CC(C)CCCCCCCOC(=O)c1ccccc1C(=O)OCCCCCCCC(C)C`: the “activity change, negative = cytotoxicity” value was 3.35%.

Regarding `CCOC(=O)c1cncn1C(C)c1ccccc1` (stereo not given), the “activity change, negative = cytotoxicity” value was -9.13% [at 27 µM].

For `C=CC(=O)OCC`, the “activity change, negative = cytotoxicity” value was -4.46% [at 78.9 µM].

For the molecule `NC(=O)CF`, the “activity change, negative = cytotoxicity” value is 5.51%.

For `COC1=CC(=O)O[C@@H](/C=C/c2ccc3c(c2)OCO3)C1`, the “activity change, negative = cytotoxicity” value is -10.6%.

Turning to `CCC(C)Cl` (stereo not given), the “activity change, negative = cytotoxicity” value is 5.56%.

Consider `Cc1cnc(C2=NC(C)(C(C)C)C(=O)N2)c(C(=O)O)c1` (stereo not given), for which the “activity change, negative = cytotoxicity” value was 0.767%.

`CC(O)CN1CCN(CC(=O)[O-])CCN(CC(=O)[O-])CCN(CC(=O)[O-])CC1.[Gd+3]` (stereo not given): the Potency entry is “inactive”.

For the molecule `O=CC=O`, the Potency entry was “inactive”.

Take `O=[N+]([O-])O[C@H]1CO[C@H]2[C@@H]1OC[C@H]2O[N+](=O)[O-]`: the “activity change, negative = cytotoxicity” value is 3.16%.

Take `OCCCl`: the “activity change, negative = cytotoxicity” value was 0.119%.

On to `C=C(Cl)Cl`, for which the “activity change, negative = cytotoxicity” value is 0.115% [at 78.9 µM].

As for `CC(C)OC(=O)Cc1ccccc1`, the “activity change, negative = cytotoxicity” value is -10.6% [at 78.9 µM].

Regarding `COc1cc(CC(C)N)c(OC)cc1Br` (stereo not given), the Potency entry was “inactive”.

As to `NC(=S)c1c(Cl)cccc1Cl`, the “activity change, negative = cytotoxicity” value is -0.66%.

On to `C=CCN1C[C@H](C)N([C@H](c2ccc(C(=O)N(CC)CC)cc2)c2cccc(OC)c2)C[C@H]1C`, for which the “activity change, negative = cytotoxicity” value is 0.58%.

In the case of `N#CC(C#N)=C(C#N)C#N`, the “activity change, negative = cytotoxicity” value is -0.599% [at 78.9 µM].

As for `O=C(Cc1ccccc1)c1ccccc1`, the “activity change, negative = cytotoxicity” value is 1.35%.

For `CCCCOC(=O)CCC(=O)OCCCC`, the “activity change, negative = cytotoxicity” value is 9.1%.

In the case of `CCN(C(C)=O)c1cccc(-c2ccnc3c(C#N)cnn23)c1`, the “activity change, negative = cytotoxicity” value is 1.63%.

Regarding `CCc1ccccc1N`, the “activity change, negative = cytotoxicity” value was -11.1%.

On to `CCOP(=O)(SC(C)CC)N1CCSC1=O` (stereo not given), for which the “activity change, negative = cytotoxicity” value is 0.0499%.

For the molecule `C[CH2][Hg][S]c1ccccc1C(=O)O`, the Potency was 10.7 µM (active) and 4.9 µM (active).

Take `CCOP(=S)(OCC)Oc1ccc(S(C)=O)cc1` (stereo not given): the “activity change, negative = cytotoxicity” value was 5.35%.

With `CC[N+]1(C)CCCC(OC(=O)C(O)(c2ccccc2)c2ccccc2)C1` (stereo not given), the “activity change, negative = cytotoxicity” value is -0.735%.

As for `Nc1cc(Cl)cc(C(=O)O)c1Cl`, the Potency entry is “inactive”.

Consider `Cc1ccccc1`, for which the Potency result is “inactive”.

Take `CC(C)[C@@H](C(=O)O[C@@H](C#N)c1cccc(Oc2ccccc2)c1)c1ccc(Cl)cc1`: the Potency entry is “inactive”.

Consider `C[N+](C)(C)CC1CO1` (stereo not given), for which the “activity change, negative = cytotoxicity” value is -1.28%.

Regarding `C=CC(C)(CCC=C(C)C)OC(=O)c1ccccc1N` (stereo not given), the “activity change, negative = cytotoxicity” value was 2.03% [at 78.9 µM].

As to `Clc1ccc2ccccc2c1`, the “activity change, negative = cytotoxicity” value is -1.38% [at 78.9 µM].

On to `CC(C)(C)CC(C)(C)c1ccc(O)cc1`, for which the “activity change, negative = cytotoxicity” value was -27%.

As for `O=C(O)C(F)(F)C(F)(F)C(F)(F)C(F)(F)C(F)(F)F`, the “activity change, negative = cytotoxicity” value was 4.47%.

Regarding `CC1(C)CC(=O)CC(C)(C)N1[O]`, the “activity change, negative = cytotoxicity” value is 4.94%.

Turning to `Clc1ccccc1`, the “activity change, negative = cytotoxicity” value is -0.394%.

As for `O=C(Cl)OCCOCCOC(=O)Cl`, the “activity change, negative = cytotoxicity” value is 6.21%.

As to `CCOP(=S)(S)OCC`, the “activity change, negative = cytotoxicity” value is 1.92% [at 78.9 µM].
